AGP1 TOR yeast = modulators of AGP1-GFP expression in yeast TOR pathway, primary screen, cell-based, multiplex flow cytometry, S. cerevisiae, MLPCN library; 3 h; GFP as percent of DMSO wells; GFP response vs DMSO, % at 10 µM; actives 0.02% (n = 320,000); AID 2066, 2009;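 active = GFP response relative to DMSO above a set limit, near screen average plus 3 SD, cut at about 150% in these data; inconclusive = fewer than 70 cells counted for the yeast strain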;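 note: median GFP channel fluorescence of the gated AGP1 strain per well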
CIT2-GFP yeast = modulators of CIT2-GFP expression in yeast, primary screen, S. cerevisiae, GFP fusion, multiplex flow cytometry, MLPCN library. GFP response vs DMSO, % at 10 µM. actives 0.065% (n = 320,000). AID 2029, 2009. S. cerevisiae CIT2-GFP strain, 3 h; 100 means same as DMSO wells;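 active = GFP response relative to DMSO above a set limit, near the screen mean plus 3 SD, cut at about 150% in these data; inconclusive = Fewer than 70 cells measured for a yeast strain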;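 note: ratio of well median GFP fluorescence to mean of DMSO wells on the plate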
VLA-4 inh = inhibition in human VLA-4 binding assay, primary screen, VLA-4 allosteric modulator project, MLPCN library, flow cytometry, VLA-4 expressing cells; Integrin alpha-4 (Homo sapiens), P13612; ligand binding flow cytometry; inhibition, % (about 7 µM as worked out from the volumes in the protocol); actives 0.2% (n = 330,000); in the data active = inhibition above about 50%
Target sequence (P13612 whole entry, looked up): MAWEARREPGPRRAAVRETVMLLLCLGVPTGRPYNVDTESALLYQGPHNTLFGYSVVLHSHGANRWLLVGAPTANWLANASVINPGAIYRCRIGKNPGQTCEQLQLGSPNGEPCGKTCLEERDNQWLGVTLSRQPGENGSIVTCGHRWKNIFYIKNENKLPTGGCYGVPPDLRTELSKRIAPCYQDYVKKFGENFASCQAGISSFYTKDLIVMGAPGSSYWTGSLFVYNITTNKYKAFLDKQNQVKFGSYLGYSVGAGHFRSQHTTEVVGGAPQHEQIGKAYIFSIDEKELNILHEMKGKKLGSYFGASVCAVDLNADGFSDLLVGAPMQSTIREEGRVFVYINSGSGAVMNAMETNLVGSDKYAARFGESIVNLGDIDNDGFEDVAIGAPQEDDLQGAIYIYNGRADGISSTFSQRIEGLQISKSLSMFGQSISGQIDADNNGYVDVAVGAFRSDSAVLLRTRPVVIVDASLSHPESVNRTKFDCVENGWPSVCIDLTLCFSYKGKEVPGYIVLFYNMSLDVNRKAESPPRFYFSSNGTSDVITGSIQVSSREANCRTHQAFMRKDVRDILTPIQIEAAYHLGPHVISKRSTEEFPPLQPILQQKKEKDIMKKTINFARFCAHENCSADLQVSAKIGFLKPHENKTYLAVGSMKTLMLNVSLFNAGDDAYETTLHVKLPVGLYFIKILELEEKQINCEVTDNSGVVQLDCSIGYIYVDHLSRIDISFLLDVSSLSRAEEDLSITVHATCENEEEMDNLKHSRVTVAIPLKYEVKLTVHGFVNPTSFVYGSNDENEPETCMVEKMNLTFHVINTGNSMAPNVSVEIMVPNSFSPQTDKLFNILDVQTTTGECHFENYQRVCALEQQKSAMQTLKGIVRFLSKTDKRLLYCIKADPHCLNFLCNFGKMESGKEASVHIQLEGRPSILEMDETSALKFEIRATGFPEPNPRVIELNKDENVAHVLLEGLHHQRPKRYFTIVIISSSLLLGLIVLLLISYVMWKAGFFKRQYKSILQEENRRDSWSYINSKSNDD
RPL19A-GFP yeast = RPL19A-GFP expression modulators in yeast, primary screen, cell-based, S. cerevisiae, multiplex flow cytometry, MLPCN; S. cerevisiae RPL19A-GFP strain, 3 h; hits give low values; percent response vs DMSO, % at 10 µM; actives 0.3% (n = 330,000);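 active = percent response vs DMSO below 50%; inconclusive = fewer than 70 events counted for the yeast strain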;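 note: median channel GFP fluorescence of the barcoded RPL19A-GFP strain; lower means less RPL19A-GFP as with rapamycin TOR inhibition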
LAP4 TOR yeast = modulators of LAP4-GFP expression in yeast, primary screen, S. cerevisiae, multiplex flow cytometry, MLPCN library | 3 h; median GFP as percent of DMSO wells | GFP response vs DMSO, % at 10 µM | actives 0.34% (n = 320,000) | AID 2023, 2009;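 active = GFP response vs DMSO above a set limit, about the screen mean plus 3 SD, cut at about 150% in these data; inconclusive = under 70 cell events counted for the yeast strain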
MEP2 TOR yeast = modulators of MEP2-GFP levels in yeast, primary screen, S. cerevisiae, multiplex flow cytometry, MLPCN library; S. cerevisiae MEP2-GFP strain, 3 h; 100% = DMSO control level; GFP response vs DMSO, % at 10 µM; actives 0.51% (n = 330,000); AID 2016, 2009;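 active = GFP response versus DMSO above a set limit, roughly screen mean plus 3 SD, cut at about 180% in these data; inconclusive = fewer than 70 cells counted for a yeast strain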;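 note: median GFP fluorescence of the barcode-gated MEP2-GFP cells per well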
VLA-4 allo CP = retest of VLA-4 allosteric modulators, confirmation, cell-based, cherry-picked plates, U937, HUTS-21 LIBS antibody; inhibition, % at 6.7 µM; shares compounds with VLA-4 inh; actives 2% (n = 1,300); AID 2813, 2010; U937 cells, HUTS-21 LIBS mAb binding, flow cytometry; LDV ligand present at threefold Kd; in the data active = inhibition above about 40%
A number is an active result; . = inactive; ? = inconclusive; / = no result shown. In the library only some 1.1% were active in any assay of this set; here they are far more common.

SMILES	AGP1 TOR yeast	CIT2-GFP yeast	VLA-4 inh	RPL19A-GFP yeast	LAP4 TOR yeast	MEP2 TOR yeast	VLA-4 allo CP
CCC(=O)NC(c1ccc(Cl)cc1Cl)c1ccc2cccnc2c1O (centres undefined)	.	.	.	.	.	.	/
O=C(CN(CC1CCCO1)C(=O)c1nsc(Cl)c1Cl)NC1CCCC1 (centres undefined)	.	.	57	.	.	.	.
CCOC(=O)c1c(N)c(C#N)c2n1CCCC2	.	.	.	.	.	.	/
COc1cccc(-c2sc3ccc(OC)cc3c2-c2ccc(C(N)=O)cc2)c1	.	.	.	.	.	.	/
N=C(N)N=Nc1c(O)[nH]c2ccc(Br)cc12	.	.	53	.	.	.	.
NC(=O)C1CCCN(Cc2c(C(=O)N3CCc4ccccc4C3)nc3ccc(Cl)cn23)C1 (centres undefined)	.	.	.	.	.	.	/
COc1ccc(/C=C/C(=O)O)cc1S(=O)(=O)N1CCCC1	.	.	.	.	.	.	/
COc1cccc(-c2sc3ccc(OC)cc3c2-c2ccc(OCCN3CCCC3)cc2)c1	/	/	/	/	/	/	.
Cc1cccc(NC(=O)CSc2nc3ccccc3c(=O)n2CC2CCCO2)c1 (centres undefined)	.	.	.	.	.	.	/
C=CCN(c1ccccc1)S(=O)(=O)c1cccc(C(=O)Nc2cccc(C)n2)c1	.	.	.	.	.	.	/
Cn1c(=O)c2c(ncn2CC(=O)N2CCN(S(=O)(=O)c3ccccc3)CC2)n(C)c1=O	.	.	.	.	.	.	/
C[C@@H](CN1CCC[C@H]1CN1C(N)=NC[C@@H]1Cc1ccccc1)N1C[C@@H](Cc2ccccc2)N(CCc2ccc(Cl)c(Cl)c2)C1=N	.	.	.	.	.	.	/
CC1CN(C(=O)c2cc(S(=O)(=O)N(C)c3ccc(F)cc3)ccc2Cl)CC(C)O1 (centres undefined)	?	?	.	.	?	?	/
CC(C)(C)OC(=O)n1cc(C(=O)c2ccccc2O)cn1	.	.	50.2	.	.	.	.
CS(=O)(=O)c1nc(-c2ccc(Br)cc2)cc(-c2ccccc2)c1C#N	.	.	.	.	.	.	/
CCOC(=O)c1c(C)[nH]c(C(=O)COC(=O)C2(C)CC2(Cl)Cl)c1C (centres undefined)	.	.	.	.	.	.	.
O=C(N1CCOCC1)C12CCC3CC(CC(C3)C1)C2	.	.	.	.	.	.	/
CCC(NC(=O)c1ccccc1NC(=O)C(C)(C)C)C(=O)N1CC(C)OC(C)C1 (centres undefined)	.	.	.	.	.	.	/
Cc1ccc(NC(=O)Cn2cnc3cc([N+](=O)[O-])ccc3c2=O)cc1	.	.	.	.	.	.	/
COc1cc(C(=O)OCC(=O)Nc2c(F)c(F)c(F)c(F)c2F)cc(OC)c1OC	.	.	.	.	.	.	.
CCN(CC)CCN1C(=O)c2ccccc2NC1c1ccc(Br)cc1 (centres undefined)	.	.	.	.	.	.	/
S=C(NCCC(c1ccccc1)c1ccccc1)Nc1cccc(Cl)c1	.	.	93	.	.	.	.
CCOC(=O)c1c(C)[nH]c(C(=O)OCC(=O)c2ccccc2)c1C	.	.	.	.	.	.	/
Cc1cc(/C=C(/C#N)C(=O)Nc2ccccc2)c(C)n1-c1cccnc1	.	.	94	.	.	.	.
CCC(C)NC(=O)c1ccccc1NC(=O)COc1ccc(OC)cc1 (centres undefined)	/	/	/	/	/	/	.
SMILES	AGP1 TOR yeast	CIT2-GFP yeast	VLA-4 inh	RPL19A-GFP yeast	LAP4 TOR yeast	MEP2 TOR yeast	VLA-4 allo CP
O=C(Nc1cc(S(=O)(=O)N2CCOCC2)ccc1N1CCOCC1)c1ccccc1F	.	.	.	.	.	.	/
Cn1nnnc1SCC(=O)N1CCN(S(=O)(=O)c2ccccc2)CC1	.	.	51	.	.	.	.
CCOC(=O)c1cc(CC)sc1NC(=O)C1CC1	.	.	.	.	.	.	/
O=C(CCc1ccc(S(=O)(=O)N2CCOCC2)cc1)Nc1ccccc1F	.	.	56	.	.	.	.
COC1=CC(=O)C[C@@H](C)[C@]12Oc1c(Cl)c(OC)cc(OC)c1C2=O	.	.	54.2	.	.	.	.
COc1cccc(-c2sc3cc(OC)c(OC)cc3c2-c2ccc(OCCN3CCCCC3)cc2)c1	/	/	/	/	/	/	.
COC(=O)c1c(C)[nH]c(C(=O)COC(=O)c2c(C)noc2C)c1C	.	.	.	.	.	.	.
CCC(CO)NCCNC(CC)CO (centres undefined)	.	.	50	.	.	.	.
CCCN(C(=O)c1ccccc1N)c1c(C)n(C)n(-c2ccccc2)c1=O	.	.	.	.	.	.	.
COC1=CC(=O)CC(C)C12Oc1c(Cl)c(OC)cc(OC)c1C2=O (centres undefined)	.	.	.	.	.	.	/
COc1ccc2cc1Oc1ccc(cc1)CC1c3c(cc(OC)c4c3Oc3cc5c(cc3O4)CCNC5C2)CCN1C (centres undefined)	.	.	52.4	.	.	.	.
COc1cccc(-c2sc3ccccc3c2-c2ccc(OCCN3CCCCC3)cc2)c1	.	.	.	.	.	.	.
CS/C(=N\S(=O)(=O)c1ccccc1)c1ccccc1	.	.	.	.	.	.	/
CCOC(=O)C1=C(C)C2C3C(=O)N(c4ccc(C)cc4C)C(=O)C3C1(C)C1C(=O)N(c3ccc(C)cc3C)C(=O)C21 (centres undefined)	.	.	.	.	.	.	.
Cc1noc(C)c1CSCC(=O)Nc1nc2ccc(S(C)(=O)=O)cc2s1	.	.	50	.	.	.	.
Cc1ccc(C(=O)c2cc([N+](=O)[O-])ccc2N2CCOCC2)cc1C	/	/	.	/	/	/	.
CC(OC(=O)C(C)N1C(=O)C2C3C=CC(C4CC34)C2C1=O)C(=O)c1ccccc1 (centres undefined)	/	/	58	/	/	/	.
CC(=O)n1nc2nc(C)cc(C)c2c1N	.	.	.	.	.	.	/
C=CCC[C@H](Cc1ccc(F)cc1)C(=O)OC[C@@H](C)NC(=O)[C@@H](CC=C)CC(=O)N[C@@H](CO)Cc1ccccc1	.	.	63	.	.	.	.
O=c1c2cc(Br)ccc2nc(-c2ccc(Cl)cc2)n1O	.	.	.	.	.	.	/

Source: PubChem
